# Source: PubChem BioAssay
# Results filed as inconclusive are left out. The source made the active and inactive calls. Unless noted, the limit is not given here; nearly all actives have AC50 up to about 26 µM.
# What was measured:
# [1] = growth inhibition of DIPG glioma cells, dose response, cell-based, SU-DIPG-XVII, MIPE5.0, CellTiter-Glo, qHTS (AID 1347060); settings: SU-DIPG-XVII viability, CellTiter-Glo ATP luminescence;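 as to AC50: cells exposed to compound for 48 hours before viability readout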
# [2] = viability loss in pontine glioma line – cell-based, SU-DIPG-XXV, MIPE5.0, CellTiter-Glo, qHTS, dose response (AID 1347065); settings: CellTiter-Glo ATP luminescence;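 also: cells exposed to compound for 48 hours before ATP readout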
# [3] = SU-DIPG-XXV glioma cell viability, MIPE5.0 library, qHTS (AID 1347068; cut-off not given, nearly all actives have IC50 up to about 30 µM;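 as to IC50: cells exposed to compound for 48 hours before viability readout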)
# [4] = sensitizers of A549 cells to miR-34 induction, primary screen, imaging, A549 dox-inducible miR-34, nuclei and caspase counts (AID 1347080;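 active = compounds whose cell count with miR-34 switched on is under 0.7 times the count with it off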); settings: A549 miR-34 inducible, Hoechst nuclei count, 48 h
# [5] = survival rescue of mitochondrial mutant cells in low glucose, primary screen, MELAS cybrids, Rieske KO mouse fibroblasts, CellTiter-Glo (AID 1508586;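 active = mean z-score across replicates of 1.96 or higher in either the MELAS or the Rieske mutant cell line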;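 also: z relative to plate mean and SD of compound and empty wells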)
# [6] = JHH-DIPG-1 glioma cell viability, MIPE5.0 library, CellTiter-Glo luminescence, qHTS (AID 1347067); settings: JHH-DIPG-1 glioma viability, CellTiter-Glo ATP luminescence;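 also: cells exposed to compound for 48 hours before readout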
# [7] = stronger effect = lower value, cell number ratio, induced over uninduced
# [8] = measured here: relative caspase fold change +Dox/-Dox
# [9] = measured here: total cells with miR-34 induction, stronger effect = lower value
# [10] = measured here: total cells without miR-34 induction
# [11] = MELAS cybrid survival, CellTiter-Glo 48 h, stronger effect = higher value
# [12] = Rieske KO mouse fibroblast survival, CellTiter-Glo 72 h
structure (smiles),measurement,setting,value
Nc1nccn2c(C3CCC(C(=O)O)CC3)nc(-c3cc4cccc(Cl)c4[nH]3)c12 (stereo not drawn),AC50,[1],4.17 µM (active)
same,AC50,[2],2.63 µM (active)
same,outcome,[3],inactive
CC(Nc1ncnc2nc[nH]c12)c1cc2cccc(Cl)c2c(=O)n1-c1ccccc1 (stereo not drawn),AC50,[1],18.6 µM (active)
same,AC50,[2],18.6 µM (active)
same,fold change,[4]; [7],0.872 (inactive)
same,fold change,[4]; [8],0.835
same,cell count,[4]; [9],6590
same,cell count,[4]; [10],7550
same,z-score,[5]; [11],-0.147 (inactive)
same,z-score,[5]; [12],-0.173
Nc1ncnc2c1C(=O)N(c1ccc(C3CCC(CC(=O)O)CC3)cc1)CCO2 (stereo not drawn),outcome,[1],inactive
same,outcome,[2],inactive
same,outcome,[6],inactive
same,outcome,[3],inactive
same,fold change,[4]; [7],0.873 (inactive)
same,fold change,[4]; [8],0.72
same,cell count,[4]; [9],8200
same,cell count,[4]; [10],9390
same,z-score,[5]; [11],-0.311 (inactive)
same,z-score,[5]; [12],-0.473
[O-][n+]1cccc(-c2nc3c(Cl)cccc3cc2[C@@H](Nc2ncnc3cccnc23)C(F)(F)F)c1,outcome,[1],inactive
same,outcome,[6],inactive
O=C(/C=C/N1C[C@H]2C[C@@H]1CN2c1ccccn1)c1ccccc1O,outcome,[1],inactive
same,outcome,[6],inactive
N#Cc1cccc(-c2c[nH]c3ncnc(N4CCOCC4)c23)c1,outcome,[1],inactive
same,outcome,[2],inactive
same,outcome,[3],inactive
C[C@H](NC(=O)CCC(F)(F)F)C(=O)N[C@@H]1C(=O)N(CCO)c2ncccc2-c2ccccc21,outcome,[1],inactive
same,outcome,[6],inactive
C=CC(=O)Nc1cccc(Nc2nc(Nc3ccc(Oc4ccnc(C(=O)NC)c4)cc3)ncc2F)c1,AC50,[1],10.5 µM (active)
same,AC50,[2],7.42 µM (active)
same,AC50,[6],14.8 µM (active)
same,IC50,[3],13.2 µM (active)
same,fold change,[4]; [7],0.924 (inactive)
same,fold change,[4]; [8],0.336
same,cell count,[4]; [9],4090
same,cell count,[4]; [10],4430
same,z-score,[5]; [11],1.34 (inactive)
same,z-score,[5]; [12],1.7
CCCOc1ccn2c(C(C)=O)cc(-c3ccccc3S(C)(=O)=O)c2c1,outcome,[1],inactive
same,outcome,[2],inactive
same,outcome,[3],inactive
